The record followed here is PubChem BioAssay (NCATS).

Inconclusive results are not listed. Active and inactive are the calls of the source. Calls come from the whole dose curve; as a rule, active = well fitted inhibition curve with a large enough effect; inconclusive = small, poorly fitted or top-dose-only effect; inactive = flat fitted curve, though single readings scatter.
Potency is the fitted concentration of half-maximal effect.

The first assay deals with 7G8. Nature of the assay: qHTS profiling for inhibitors of Plasmodium falciparum proliferation (AID 504749).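 For activity, negative = inhibition: 0% = DMSO vehicle and full inhibition = artemisinin control.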 Note: nearly all actives have a fitted effect of over 60% in size. As to conditions: P. falciparum in erythrocytes, SYBR Green DNA, 72 h; series mostly up to 28.7 µM; activity, negative = inhibition: at the top concentration. The essentials:
(§1)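 Three-day growth assay of blood-stage parasites in erythrocytes (0.3% parasitemia, 2.5% hematocrit) at 37 C, 5% CO2, quantified by SYBR Green DNA staining after overnight detergent lysis.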
As for `S=P(N1CC1)(N1CC1)N1CC1`, the “activity, negative = inhibition” value is -10.7% (inactive).

For the molecule `COc1cc([C@@H]2c3cc4c(cc3[C@H](O)[C@H]3COC(=O)[C@H]23)OCO4)cc(OC)c1OC`, the Potency is 316 nM (active).

Regarding `COC(=O)Nc1nc2ccc(C(=O)c3ccccc3)cc2[nH]1`, the “activity, negative = inhibition” value was -29.7% [at 12.8 µM] (inactive).

For the molecule `COc1ccc2cc3[n+](cc2c1OC)CCc1cc2c(cc1-3)OCO2`, the Potency was 282 nM (active).

`N=C(N)c1ccc(OCCCCCOc2ccc(C(=N)N)cc2)cc1`: the Potency was 199 nM (active).

Take `Oc1c(Cl)cc(Cl)c2cccnc12`: the Potency was 6310 nM (active).

With `CCc1cc(C(N)=S)ccn1`, the “activity, negative = inhibition” value is -13% (inactive).

Take `COc1cc2c(Nc3ccc(Br)cc3F)ncnc2cc1OCC1CCN(C)CC1`: the Potency was 3160 nM (active).

Consider `COC(=O)Nc1nc2ccc(Sc3ccccc3)cc2[nH]1`, for which the “activity, negative = inhibition” value is 6.9% [at 12.8 µM] (inactive).

`C1CCC(C(CC2CCCCN2)C2CCCCC2)CC1` (stereo not drawn): the Potency was 1260 nM (active).

`CCCc1nc(C)c2c(=O)[nH]c(-c3cc(S(=O)(=O)N4CCN(CC)CC4)ccc3OCC)nn12`: the Potency was 7080 nM (active).

Regarding `COc1cc(NCc2ccc3nc(N)nc(N)c3c2C)cc(OC)c1OC`, the Potency is 79.4 nM (active).

With `CCCCOc1ccc(CC(=O)NO)cc1`, the Potency is 1780 nM (active).

`Cc1nnc(NS(=O)(=O)c2ccc(N)cc2)s1`: the “activity, negative = inhibition” value was -1.68% (inactive).

On to `Nc1nc(N)c2nc(CNc3ccc(C(=O)NC(CCC(=O)O)C(=O)O)cc3)cnc2n1` (stereo not drawn), for which the “activity, negative = inhibition” value is -11.9% (inactive).

`CNC(=O)c1cc(Oc2ccc(NC(=O)Nc3ccc(Cl)c(C(F)(F)F)c3)cc2)ccn1`: the Potency was 1000 nM (active).

Turning to `CCCCCCNC(=O)n1cc(F)c(=O)[nH]c1=O`, the Potency is 5010 nM (active).

For `CC(C)NCC(O)c1ccc(NS(C)(=O)=O)cc1` (stereo not drawn), the Potency result was “inactive”.

Turning to `CC(C)OC(=O)C(C(=O)OC(C)C)=C1SC=CS1`, the “activity, negative = inhibition” value was -17% (inactive).

Regarding `CC[C@H](C)C(=O)O[C@H]1C[C@@H](C)C=C2C=C[C@H](C)[C@H](CC[C@@H]3C[C@@H](O)CC(=O)O3)[C@H]21`, the “activity, negative = inhibition” value was -28.8% (inactive).

In the case of `O=c1cc(O)c(Cl)c[nH]1`, the “activity, negative = inhibition” value was 1.6% (inactive).

Consider `CC(=O)Oc1ccccc1C(=O)Nc1ncc([N+](=O)[O-])s1`, for which the Potency was 10000 nM (active).

Consider `CNC1CCCN(c2c(F)cc3c(=O)c(C(=O)O)cn(C4CC4)c3c2OC)C1` (stereo not drawn), for which the “activity, negative = inhibition” value is -25.5% (inactive).

For the next assay, the system named is AA1029. Described as above. As to conditions: P. falciparum in erythrocytes, SYBR Green DNA, 72 h; series mostly up to 28.7 µM; activity, negative = inhibition: at the top concentration. The essentials: as §1
In the case of `S=P(N1CC1)(N1CC1)N1CC1`, the “activity, negative = inhibition” value is 1.36% (inactive).

As for `COc1cc([C@@H]2c3cc4c(cc3[C@H](O)[C@H]3COC(=O)[C@H]23)OCO4)cc(OC)c1OC`, the Potency was 11200 nM (active).

Take `COc1ccc(-c2ccc3cc(C(=O)O)ccc3c2)cc1C12CC3CC(CC(C3)C1)C2`: the “activity, negative = inhibition” value was 0.341% (inactive).

Regarding `COC(=O)Nc1nc2ccc(C(=O)c3ccccc3)cc2[nH]1`, the “activity, negative = inhibition” value is -9.54% [at 12.8 µM] (inactive).

In the case of `COc1ccc2cc3[n+](cc2c1OC)CCc1cc2c(cc1-3)OCO2`, the Potency was 708 nM (active).

Turning to `CNNCc1ccc(C(=O)NC(C)C)cc1`, the “activity, negative = inhibition” value is -7.31% (inactive).

On to `N=C(N)c1ccc(OCCCCCOc2ccc(C(=N)N)cc2)cc1`, for which the Potency is 1000 nM (active).

As for `CCc1cc(C(N)=S)ccn1`, the “activity, negative = inhibition” value is 0.492% (inactive).

`COc1cc2c(Nc3ccc(Br)cc3F)ncnc2cc1OCC1CCN(C)CC1`: the Potency was 2820 nM (active).

On to `COC(=O)Nc1nc2ccc(Sc3ccccc3)cc2[nH]1`, for which the “activity, negative = inhibition” value was 8.33% [at 12.8 µM] (inactive).

For the molecule `C1CCC(C(CC2CCCCN2)C2CCCCC2)CC1` (stereo not drawn), the Potency was 11200 nM (active).

Regarding `CC(C)Cn1cnc2c(N)nc3ccccc3c21`, the “activity, negative = inhibition” value was -14.7% (inactive).

As for `CC(C)(Sc1cc(C(C)(C)C)c(O)c(C(C)(C)C)c1)Sc1cc(C(C)(C)C)c(O)c(C(C)(C)C)c1`, the “activity, negative = inhibition” value is 4.66% [at 12.8 µM] (inactive).

On to `COc1cc(NCc2ccc3nc(N)nc(N)c3c2C)cc(OC)c1OC`, for which the Potency was 1000 nM (active).

On to `Cc1nnc(NS(=O)(=O)c2ccc(N)cc2)s1`, for which the “activity, negative = inhibition” value is 0.704% (inactive).

In the case of `Nc1nc(N)c2nc(CNc3ccc(C(=O)NC(CCC(=O)O)C(=O)O)cc3)cnc2n1` (stereo not drawn), the “activity, negative = inhibition” value was 3.26% (inactive).

As to `CCOC(=O)[C@H](CCc1ccccc1)N[C@H]1CS[C@H](c2cccs2)CN(CC(=O)O)C1=O`, the “activity, negative = inhibition” value is -17.4% (inactive).

Consider `CCc1c2c(nc3ccc(OC(=O)N4CCC(N5CCCCC5)CC4)cc13)-c1cc3c(c(=O)n1C2)COC(=O)[C@]3(O)CC`, for which the “activity, negative = inhibition” value is 0.451% (inactive).

Turning to `CC(C)NCC(O)c1ccc(NS(C)(=O)=O)cc1` (stereo not drawn), the Potency entry was “inactive”.

As for `CC(C)OC(=O)C(C(=O)OC(C)C)=C1SC=CS1`, the “activity, negative = inhibition” value is 10.6% (inactive).

For the molecule `CC[C@H](C)C(=O)O[C@H]1C[C@@H](C)C=C2C=C[C@H](C)[C@H](CC[C@@H]3C[C@@H](O)CC(=O)O3)[C@H]21`, the “activity, negative = inhibition” value is -4.77% (inactive).

As for `O=c1cc(O)c(Cl)c[nH]1`, the “activity, negative = inhibition” value is 2.11% (inactive).

For the molecule `CC(=O)Oc1ccccc1C(=O)Nc1ncc([N+](=O)[O-])s1`, the “activity, negative = inhibition” value was -13.3% (inactive).

In the case of `COc1ccc(C(=O)CC(=O)c2ccc(C(C)(C)C)cc2)cc1`, the “activity, negative = inhibition” value is 7.52% (inactive).

In the case of `CNC1CCCN(c2c(F)cc3c(=O)c(C(=O)O)cn(C4CC4)c3c2OC)C1` (stereo not drawn), the “activity, negative = inhibition” value was -7.46% (inactive).
